mHTT CaM bind: mHTT-calmodulin interaction abrogation. P42858. AlphaScreen His-mHTT/GST-CaM binding, luminescence. inhibition, % at 15 µM. actives 3.6% (n = 190,000). AID 1671202;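 further: 0% = both proteins with DMSO and 100% = one protein alone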
Target sequence (P42858 whole entry, looked up, stated change not applied): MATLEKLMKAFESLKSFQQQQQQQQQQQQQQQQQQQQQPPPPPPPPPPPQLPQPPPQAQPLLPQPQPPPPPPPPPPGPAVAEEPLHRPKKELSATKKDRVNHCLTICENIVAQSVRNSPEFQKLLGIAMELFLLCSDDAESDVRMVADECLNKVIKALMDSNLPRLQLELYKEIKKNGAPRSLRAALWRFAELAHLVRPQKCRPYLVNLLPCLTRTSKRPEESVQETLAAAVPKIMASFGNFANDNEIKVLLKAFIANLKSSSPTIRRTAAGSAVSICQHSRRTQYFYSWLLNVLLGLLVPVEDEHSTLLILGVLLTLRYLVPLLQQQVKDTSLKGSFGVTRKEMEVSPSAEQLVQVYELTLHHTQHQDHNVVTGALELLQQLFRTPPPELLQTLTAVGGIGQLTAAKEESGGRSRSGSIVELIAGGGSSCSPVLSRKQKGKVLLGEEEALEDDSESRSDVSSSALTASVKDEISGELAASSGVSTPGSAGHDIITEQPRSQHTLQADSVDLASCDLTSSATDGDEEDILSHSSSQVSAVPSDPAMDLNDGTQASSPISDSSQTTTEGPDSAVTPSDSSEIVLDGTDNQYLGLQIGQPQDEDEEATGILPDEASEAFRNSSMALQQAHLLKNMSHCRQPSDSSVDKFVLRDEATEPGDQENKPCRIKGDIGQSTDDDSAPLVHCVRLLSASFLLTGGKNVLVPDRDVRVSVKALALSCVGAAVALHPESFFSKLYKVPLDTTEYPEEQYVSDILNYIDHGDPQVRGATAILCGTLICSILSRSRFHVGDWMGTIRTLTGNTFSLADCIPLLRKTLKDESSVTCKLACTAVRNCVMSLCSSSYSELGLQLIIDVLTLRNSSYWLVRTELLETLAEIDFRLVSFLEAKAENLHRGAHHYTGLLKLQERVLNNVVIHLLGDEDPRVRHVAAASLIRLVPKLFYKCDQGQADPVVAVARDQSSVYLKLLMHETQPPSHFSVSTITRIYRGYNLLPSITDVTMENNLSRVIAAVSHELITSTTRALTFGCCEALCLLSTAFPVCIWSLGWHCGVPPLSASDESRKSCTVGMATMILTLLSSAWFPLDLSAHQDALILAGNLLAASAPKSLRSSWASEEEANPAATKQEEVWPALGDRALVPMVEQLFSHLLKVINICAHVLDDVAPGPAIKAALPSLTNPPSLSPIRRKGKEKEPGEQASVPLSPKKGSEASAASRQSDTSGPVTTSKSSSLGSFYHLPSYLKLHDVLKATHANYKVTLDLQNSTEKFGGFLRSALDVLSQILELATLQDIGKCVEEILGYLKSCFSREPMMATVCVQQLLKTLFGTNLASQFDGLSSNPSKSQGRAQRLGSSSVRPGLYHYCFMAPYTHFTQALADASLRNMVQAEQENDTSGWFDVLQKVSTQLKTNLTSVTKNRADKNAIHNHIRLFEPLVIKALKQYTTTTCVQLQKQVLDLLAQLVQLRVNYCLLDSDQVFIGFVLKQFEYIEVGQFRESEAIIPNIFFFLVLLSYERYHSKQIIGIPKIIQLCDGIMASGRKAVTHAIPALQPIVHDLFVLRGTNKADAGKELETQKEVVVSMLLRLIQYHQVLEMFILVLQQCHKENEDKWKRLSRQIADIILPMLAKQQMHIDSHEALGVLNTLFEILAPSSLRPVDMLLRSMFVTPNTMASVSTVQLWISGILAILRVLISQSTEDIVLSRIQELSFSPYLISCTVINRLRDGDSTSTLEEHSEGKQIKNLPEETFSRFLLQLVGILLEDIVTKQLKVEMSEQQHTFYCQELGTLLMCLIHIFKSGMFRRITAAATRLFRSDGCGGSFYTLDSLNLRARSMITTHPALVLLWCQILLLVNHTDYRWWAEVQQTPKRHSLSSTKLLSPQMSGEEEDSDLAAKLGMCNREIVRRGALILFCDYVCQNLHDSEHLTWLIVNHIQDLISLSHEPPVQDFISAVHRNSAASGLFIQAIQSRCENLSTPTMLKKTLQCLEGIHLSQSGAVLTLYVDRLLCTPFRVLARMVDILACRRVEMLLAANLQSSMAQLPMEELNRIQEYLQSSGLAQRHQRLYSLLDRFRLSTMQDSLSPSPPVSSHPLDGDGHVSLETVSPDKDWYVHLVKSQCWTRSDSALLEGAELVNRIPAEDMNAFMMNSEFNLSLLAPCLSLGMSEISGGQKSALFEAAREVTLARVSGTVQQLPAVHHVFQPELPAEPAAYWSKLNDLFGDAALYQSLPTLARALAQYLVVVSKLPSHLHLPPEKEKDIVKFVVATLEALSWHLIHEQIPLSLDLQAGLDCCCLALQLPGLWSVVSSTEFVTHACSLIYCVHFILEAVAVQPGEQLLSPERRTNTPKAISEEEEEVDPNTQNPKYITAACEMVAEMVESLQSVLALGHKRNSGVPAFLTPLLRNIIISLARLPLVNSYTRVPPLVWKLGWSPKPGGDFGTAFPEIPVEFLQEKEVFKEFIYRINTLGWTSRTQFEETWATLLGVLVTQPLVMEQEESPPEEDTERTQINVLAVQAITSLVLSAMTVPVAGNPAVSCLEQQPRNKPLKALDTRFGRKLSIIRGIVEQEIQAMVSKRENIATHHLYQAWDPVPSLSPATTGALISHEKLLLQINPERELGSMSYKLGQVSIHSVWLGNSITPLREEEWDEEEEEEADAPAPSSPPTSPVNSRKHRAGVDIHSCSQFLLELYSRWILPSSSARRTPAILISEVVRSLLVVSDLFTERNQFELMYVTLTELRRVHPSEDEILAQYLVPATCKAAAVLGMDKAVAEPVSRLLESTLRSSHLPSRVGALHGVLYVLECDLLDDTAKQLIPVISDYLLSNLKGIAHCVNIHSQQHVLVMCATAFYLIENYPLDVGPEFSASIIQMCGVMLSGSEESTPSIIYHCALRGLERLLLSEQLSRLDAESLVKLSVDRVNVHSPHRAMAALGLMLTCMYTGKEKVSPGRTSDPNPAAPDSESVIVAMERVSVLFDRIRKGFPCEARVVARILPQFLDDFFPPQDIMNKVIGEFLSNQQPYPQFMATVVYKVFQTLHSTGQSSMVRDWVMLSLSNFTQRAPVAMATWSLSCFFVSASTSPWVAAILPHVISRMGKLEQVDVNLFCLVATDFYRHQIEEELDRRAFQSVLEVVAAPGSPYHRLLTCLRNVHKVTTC
Pf apPOL inh: Pf-apPOL DNA polymerase inhibition | actives 0.25% (n = 210,000) | Recombinant Pf-apPOL, molecular beacon fluorescence, 1.5 h | AID 1794808 | inhibition, % at 10 µM
The depositor's hits bear a star; . = no result shown; ! = not active in a repeat. The list is not random: actives were taken first. Their share in the collection is about 3.6%. No stated cut-off is given here; in the data, active means inhibition above about 50%; inactive means the rest.

SMILES	mHTT CaM bind	Pf apPOL inh
CCOc1cccc(/C=C2\C(=O)Nc3ccc(Br)cc32)c1O	58*	-12
Clc1ccc(-c2cn3nc(-c4ccccc4)sc3n2)cc1	3	-6
COc1cc(OC)cc(C(=O)Nc2ccc([N+](=O)[O-])cc2Cl)c1	1	1
CS(=O)(=O)Nc1cccc(NC(=O)Cc2csc(NC(=O)c3cnccn3)n2)c1	97*	20
CC(C)(C)c1ccc(C=C2SC(=S)N(CCC(=O)O)C2=O)cc1	34	1
CCCCOc1ccc(C(=O)NCc2cn(C)nc2C)cc1	-3	-4
COc1ccc(C2Oc3ccccc3C3CC(c4cccs4)=NN32)cc1O (stereo not given)	52*	10
COc1ccc(Br)cc1C1=N/C(=C\c2c(F)cccc2Cl)C(=O)O1	3	-2
O=[N+]([O-])c1ccc(-c2nnn(CNc3ccccc3)n2)cc1	53*	-2
O=c1oc2c(-c3ccccc3[N+](=O)[O-])cc(O)cc2s1	61*	43
O=[N+]([O-])c1ccc(-c2noc(-c3ccno3)n2)o1	.	-8
COc1cccc2c1OC1(CCCCC1)N1N=C(c3ccc(C)o3)CC21 (stereo not given)	80*	-17
CCCCC(=O)Oc1cc(C)[nH]c(=O)c1[N+](=O)[O-]	-4	2
O=C(Nc1cccc(Cl)c1)c1cccc([N+](=O)[O-])c1	92*	-16
O=C(OCCCCCOc1ccc(Cl)cc1)c1ccc(Cl)cc1Cl	.	-3
CCSc1nnc(NC(=O)CSc2nnc(-c3ccco3)c(-c3ccco3)n2)s1	81*	3
O=C(Cn1cnc([N+](=O)[O-])n1)Nc1cc(Oc2ccc(F)cc2)cc([N+](=O)[O-])c1	29	0
COc1ccc(CN([C@H](C)C=O)S(=O)(=O)N(Cc2ccccc2)[C@H](C=O)C(C)C)cc1	97*	0
COc1ccc(-c2cc(-c3cccs3)c(C#N)c(=O)[nH]2)cc1	.	-36
CC(C)(C)c1ccc(C(=O)Nc2c(-c3ccccc3)nc3sccn23)cc1	42	-3
CCC1=NN(C(=O)c2ccccc2)C(O)(c2ccc(Br)cc2)C1 (stereo not given)	33	-2
CC1=C([N+](=O)[O-])C(c2ccccc2Cl)N(C)C(=O)N1C (stereo not given)	3	-3
Cc1cc(N)c(-n2c(C)c3c(C)nnc(C)c3c2C)cc1C	88*	0
COc1cccc(C(=O)Nc2c3c(nn2-c2ccccc2C)CSC3)c1	41	-3
COc1ccc(N=Cc2ccc(O)c3c2OC(N)=C(C#N)C3c2cccc([N+](=O)[O-])c2)cc1 (stereo not given)	99*	-6
SMILES	mHTT CaM bind	Pf apPOL inh
COc1ccc(C(=O)N2CCC(CCOc3ccccc3F)CC2)cc1	41	-1
O=C(c1ccccc1)N1CCN(c2ccc(F)cc2[N+](=O)[O-])CC1	10	-6
CCn1cc2c3c(cccc31)CN(C(=O)c1cccc(OC)c1)CC2	69*	-2
COC(=O)c1ccccc1NC(=O)c1csc(-c2cnccn2)n1	-14	-2
COc1ccccc1-c1cc2nc(C)cc(N3CCC(C)CC3)n2n1	-29	-8
CC(C)C(=O)NC(c1cccs1)c1cc(Cl)c2cccnc2c1O (stereo not given)	18	16
CN1CCOc2ccc(NC(=O)c3cc(-c4ccccc4)nn3C)cc2C1=O	12	4
COc1ccc(Cl)cc1NC(=O)CSC1=C(C#N)C(c2ccco2)C(C(N)=O)=C(C)N1 (stereo not given)	54*	-8
Cc1ccc2ccc(C(Nc3ccccn3)c3ccc(O)cc3)c(O)c2n1 (stereo not given)	93*	2
Nc1c(C(=O)Nc2ccc(Br)cc2)sc2nc3c(c(-c4ccco4)c12)CCCC3	-1	0
Cc1ccc([N+](=O)[O-])cc1S(=O)(=O)Nc1ccc(Br)cc1	15	-7
Cc1ccc(O)c(C2=NCCNC(C(F)(F)C(F)F)=C2)c1	7	59*
CC(C)(C)NC(=O)CSc1nnnn1-c1ccc(C(=O)O)cc1	-4	-1
O=C1C=CC(=NS(=O)(=O)c2ccc(Cl)cc2)C=C1	48	-6
CN(C(=O)C1=Cc2ccccc2OC=C1)c1ccccc1	43	-7
Cc1cccc(N=c2scc(-c3ccc(F)cc3)n2CCO)c1	65*	-2
CCOc1ccc(N2COc3ccc(OC)cc3C2)cc1	51*	-5
CC1CCc2cc(F)ccc2N1C(=O)Nc1cccc(F)c1 (stereo not given)	-3	-8
O=C1NC(=O)N(Cc2ccc(F)cc2)C(=O)/C1=C\c1cc2c(cc1[N+](=O)[O-])OCO2	67*	3
O=C(Nc1c2c(nn1-c1ccc(Oc3ccccc3)cc1)CSC2)C1CC1	56*	-10
O=C(Cn1nc(-c2ccc(Cl)cc2)c2ccccc2c1=O)Nc1ccc(Cl)cc1	9	12
CS(=O)(=O)NCCSCc1ccc(Cl)c(Cl)c1	4	-2
CC1CN(C(=O)c2cccnc2)C(C)CN1C(=O)c1cccnc1 (stereo not given)	-3	-5
CCOC(=O)C1CCC(CNC(=O)N2CC(CC)Oc3ccc(Cl)cc32)CC1 (stereo not given)	-3	0
CCC1Oc2ccccc2N(Cc2ccc(F)cc2Cl)C1=O (stereo not given)	-33	33
SMILES	mHTT CaM bind	Pf apPOL inh
c1ccc(-c2csc(Nc3ncccn3)n2)cc1	-5	-4
O=c1[nH]c2ccc(Cl)cc2c(-c2ccccc2)c1C1=NOC(c2ccccc2)C1 (stereo not given)	100*	-10
Oc1ccccc1C=Nc1cccc(N=Cc2ccccc2O)c1	71*	-3
NS(=O)(=O)c1ccc(-c2ccc(C=O)o2)cc1	-3	-8
O=C(CN1CCOCC1)N1N=C(c2ccccc2Cl)CC1c1ccccc1Cl (stereo not given)	100*	-3
Cc1ccc(C)c(N2CCN(C(=O)c3cc(C)n4nccc4n3)CC2)c1	-6	-3
COc1cc2c(c([N+](=O)[O-])c1)NC(C(C)C)C1CC=CC21 (stereo not given)	97*	-6
Cc1cccc(NS(=O)(=O)c2ccc(Cl)cc2)n1	-2	0
Cn1cc(CCC(=O)NCc2ccco2)c2ccccc21	3	-12
COc1ccc(C(=O)N2CCC3(C2)NCc2ccccc2NC3=NC2CCCC2)cc1OC (stereo not given)	5	-5
Cc1nc2c(oc3nc(-c4ccoc4)c4c(c32)CC(C)(C)OC4)c(-c2ccccc2)c1C(=O)O	74*!	-7
COCCNC(=O)N1CCc2[nH]nc(-c3ccc(C)cc3)c2C1	3	-8
C(=C\c1ccccc1)/C1=Nc2ccccc2NC(c2ccccc2)C1 (stereo not given)	81*	-5
COCCC1CCN(C(=O)c2ccc(OC)cc2C)CC1	-3	-8
COc1ccc(NC(=O)C2CCN(c3cncnc3N3CCN(C)CC3)CC2)cc1Cl	7	-5
COc1ccc(NC(=O)CCC2CCCCC2)cc1OC	9	-2

Screening data from PubChem.
